The record followed here is PubChem BioAssay.

Structures are written as SMILES. Unmarked numbers belong to inactive results. For part of these data: Potency and affinity values are given separately. Calls of active or inactive are those of the source. Unless noted, no rule for the calls is given here.

A short description of test [1]: antimalarial activity against Dd2 strain (AID 2302;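 active = growth inhibition above 50% at the single 2 µM test dose, taken to imply half-maximal potency below 2 µM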;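 also: 0% = DMSO untreated growth and 100% = chloroquine plus artemisinin killed control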). As to conditions: P. falciparum Dd2 in RBCs, LDH growth readout, 72 h; at 2 µM; active compounds read high.
Test [2] in a line: human hepatoma cell viability loss – ATP luminescence, cytotoxicity control for P. falciparum antimalarial project, primary screen (AID 2303;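 active = inhibition above 50%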;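 also: 0% = DMSO wells and 100% = digitonin-killed cells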). As to conditions: HepG2 viability, 24-48 h, at 10 µM, active compounds read high.
Test [3] has as its target L-lactate dehydrogenase (Plasmodium falciparum (isolate CDC / Honduras)) (UniProt Q27743). Nature of the test: PfLDH activity inhibition – cell lysate, 3D7 strain, counter-screen for P. falciparum growth inhibition project (AID 2304).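 Also: 0% = vehicle and 100% = reference inhibitor.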 As to conditions: P. falciparum 3D7 crude extract, LDH APAD/NBT absorbance; at 2 µM; active compounds read high. For orientation: A counterscreen serves to expose hits that act by an unwanted route or on another target.

Test [4] is described as follows: inhibition of 3D7 malaria parasite growth – strain 3D7 (AID 2306).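 Also: 0% = DMSO wells and 100% = chloroquine plus artemisinin control wells.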 The settings on record: P. falciparum 3D7 erythrocytic growth, LDH absorbance, 72 h; at 2 µM; active compounds read high.
Test [5] concerns the target Calcium-dependent protein kinase 1 (Plasmodium falciparum (isolate 3D7)) (UniProt P62344). The test is described as follows: PfCDPK1 kinase inhibitors, biochemical, TCAMS library (AID 1159585; cut-off not given, nearly all actives have IC50 up to about 0.98 µM;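 also: inhibitors leave more ATP so luminescence rises with inhibition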). The settings on record: recombinant PfCDPK1, Kinase-Glo ATP depletion luminescence. (Kinase-Glo reads ATP consumption through a luciferase reaction.)
For test [6], the target named is Plasmodium falciparum protein kinase 6 (PK6, PF3D7_1337100) (UniProt Q8IDW1). Nature of the test: PfPK6 kinase inhibitors, biochemical, TCAMS library (AID 1159586). As to conditions: recombinant PfPK6, Kinase-Glo ATP depletion luminescence.
Plasmodium falciparum protein kinase 6 (PK6, PF3D7_1337100), sequence (Q8IDW1 1-305): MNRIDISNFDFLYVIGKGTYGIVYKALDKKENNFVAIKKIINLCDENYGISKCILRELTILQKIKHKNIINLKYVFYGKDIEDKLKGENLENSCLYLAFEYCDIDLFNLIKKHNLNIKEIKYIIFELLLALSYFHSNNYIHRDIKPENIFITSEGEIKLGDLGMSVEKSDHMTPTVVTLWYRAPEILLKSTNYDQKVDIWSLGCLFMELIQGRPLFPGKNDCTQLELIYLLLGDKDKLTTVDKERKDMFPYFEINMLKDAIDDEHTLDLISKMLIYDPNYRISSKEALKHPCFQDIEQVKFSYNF
Test [7] concerns the target Protein kinase 7 (PK7), Plasmodium falciparum 3D7 (PF3D7_0213400) (UniProt Q7YTF7). Nature of the test: inhibition of Plasmodium PK7 catalytic activity – biochemical, TCAMS antimalarial set, Kinase-Glo luminescence (AID 1159587). The settings on record: recombinant PfPK7, Kinase-Glo ATP depletion luminescence.
Test [8] concerns the target Calcium-dependent protein kinase 4 (Plasmodium falciparum (isolate 3D7)) (UniProt Q8IBS5). The test is described as follows: PfCDPK4 kinase inhibitors, biochemical, TCAMS library (AID 1159588; cut-off not given, nearly all actives have IC50 up to about 0.91 µM). The settings on record: recombinant PfCDPK4, Kinase-Glo ATP depletion luminescence.

Protein kinase 7 (PK7), Plasmodium falciparum 3D7 (PF3D7_0213400), sequence (Q7YTF7 1-343): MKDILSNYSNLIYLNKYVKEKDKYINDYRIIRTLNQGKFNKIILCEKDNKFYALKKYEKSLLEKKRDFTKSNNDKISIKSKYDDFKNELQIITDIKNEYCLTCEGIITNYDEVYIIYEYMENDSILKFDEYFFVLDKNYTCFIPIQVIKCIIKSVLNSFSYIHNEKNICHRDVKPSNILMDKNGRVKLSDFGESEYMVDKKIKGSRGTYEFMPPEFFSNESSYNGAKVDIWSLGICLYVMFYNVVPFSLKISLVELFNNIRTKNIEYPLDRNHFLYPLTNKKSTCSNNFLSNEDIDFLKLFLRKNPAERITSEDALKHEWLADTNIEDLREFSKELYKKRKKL
Calcium-dependent protein kinase 1 (Plasmodium falciparum (isolate 3D7)), sequence (P62344 whole entry, looked up): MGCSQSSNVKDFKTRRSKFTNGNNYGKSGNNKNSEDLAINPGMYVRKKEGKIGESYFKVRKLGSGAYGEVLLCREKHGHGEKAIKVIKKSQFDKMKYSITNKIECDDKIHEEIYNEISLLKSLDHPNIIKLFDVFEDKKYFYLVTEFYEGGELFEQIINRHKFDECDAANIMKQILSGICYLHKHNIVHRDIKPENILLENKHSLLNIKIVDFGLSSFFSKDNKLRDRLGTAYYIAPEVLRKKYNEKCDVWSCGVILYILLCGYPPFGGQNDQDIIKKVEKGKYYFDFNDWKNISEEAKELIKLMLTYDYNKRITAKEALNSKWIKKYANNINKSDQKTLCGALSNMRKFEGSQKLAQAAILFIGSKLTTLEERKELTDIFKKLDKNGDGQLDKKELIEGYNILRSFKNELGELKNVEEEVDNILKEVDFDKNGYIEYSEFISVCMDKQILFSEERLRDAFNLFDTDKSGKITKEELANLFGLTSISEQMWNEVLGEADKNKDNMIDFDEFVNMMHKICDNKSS
L-lactate dehydrogenase (Plasmodium falciparum (isolate CDC / Honduras)), sequence (Q27743 whole entry, looked up): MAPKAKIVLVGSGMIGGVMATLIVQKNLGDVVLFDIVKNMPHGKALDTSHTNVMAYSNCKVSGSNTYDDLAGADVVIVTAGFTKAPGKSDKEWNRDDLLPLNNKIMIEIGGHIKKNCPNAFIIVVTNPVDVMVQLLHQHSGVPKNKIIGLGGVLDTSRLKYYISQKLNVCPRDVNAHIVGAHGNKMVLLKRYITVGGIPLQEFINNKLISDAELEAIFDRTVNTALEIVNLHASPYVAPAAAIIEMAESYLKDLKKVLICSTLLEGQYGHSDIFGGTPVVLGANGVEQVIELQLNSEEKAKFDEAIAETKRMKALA
Calcium-dependent protein kinase 4 (Plasmodium falciparum (isolate 3D7)), sequence (Q8IBS5 whole entry, looked up): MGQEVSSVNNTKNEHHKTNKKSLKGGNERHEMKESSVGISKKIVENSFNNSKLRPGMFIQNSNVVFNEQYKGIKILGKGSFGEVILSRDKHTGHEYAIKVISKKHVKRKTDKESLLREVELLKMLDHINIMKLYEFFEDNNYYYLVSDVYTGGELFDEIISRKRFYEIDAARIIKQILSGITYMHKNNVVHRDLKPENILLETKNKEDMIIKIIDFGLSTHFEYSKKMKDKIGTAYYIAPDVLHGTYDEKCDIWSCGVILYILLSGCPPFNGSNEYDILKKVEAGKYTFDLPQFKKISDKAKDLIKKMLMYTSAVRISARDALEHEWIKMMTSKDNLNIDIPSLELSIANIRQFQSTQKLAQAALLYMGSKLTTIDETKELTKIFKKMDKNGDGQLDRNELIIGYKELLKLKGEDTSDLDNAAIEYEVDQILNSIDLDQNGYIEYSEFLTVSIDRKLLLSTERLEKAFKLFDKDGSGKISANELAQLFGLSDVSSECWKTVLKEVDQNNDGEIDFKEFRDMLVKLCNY

The term inhibition denotes the relative decrease from the control value, in per cent. Turning to `Cc1cnc2ccc(NS(=O)(=O)c3sc4ccc(Cl)cc4c3C)cc2c1N1CCNCC1`, the growth inhibition is -1% in test [1] and 99% (active) in test [4]. Moreover, the inhibition in test [2] was -9%; in test [3], 4%. Besides, the outcome in test [5], in test [6], in test [7] and in test [8] was inactive.

As for `COCCNC(=O)C1CCN(C(c2ccc(Cl)cc2)c2ccc(Cl)cc2)CC1`, the growth inhibition in test [1] was 73% (active); in test [4], 86% (active). For the same molecule, the inhibition in test [2] was 3%; in test [3] it was -3%. The result in test [5], in test [6], in test [7] and in test [8] was inactive.

With `Fc1ccc2nc(-c3ccc(-c4ccc(CN5CCN(c6cnccn6)CC5)cc4)s3)[nH]c2c1`, the growth inhibition is 98% (active) in test [1] and 99% (active) in test [4]. Besides, the inhibition in test [2] is 45%; in test [3] it was 5%. Further, the result in test [5], in test [6], in test [7] and in test [8] was inactive.

For `COc1ccc(CC(=O)NC(CCN2CCC3(CC2)CN(S(C)(=O)=O)c2ccccc23)c2ccc(Cl)c(Cl)c2)cc1OC` (stereo not drawn), the growth inhibition was 77% (active) in test [1] and 92% (active) in test [4]. Further, the inhibition in test [2] is 10%; in test [3], 7%. Besides, the result in test [5], in test [6], in test [7] and in test [8] was inactive.

In the case of `CNC(=C[N+](=O)[O-])NCCSCc1cc(C)c(CN(C)C)s1`, the growth inhibition in test [1] is 96% (active); in test [4], 98% (active). Also, the inhibition was 48% in test [2] and -1% in test [3]. The outcome in test [5], in test [6], in test [7] and in test [8] was inactive.

Take `COc1ccc(CN2CCC(CN3CC4(OC3=O)c3ccccc3-c3ccccc34)C2)c(O)c1` (stereo not drawn): the growth inhibition was 79% (active) in test [1] and 101% (active) in test [4]. For the same molecule, the inhibition is 22% in test [2] and -7% in test [3]. For the same molecule, the result in test [5], in test [6], in test [7] and in test [8] was inactive.

Consider `CCOC(=O)c1c(CN2CCCC2)n(-c2ccccc2)c2cc(Br)c(O)cc12`, for which the results for the growth inhibition in test [1] and in test [4] were 53% (active) and 83% (active), respectively. Besides, the inhibition in test [2] and in test [3] was -2% each time. In addition, the outcome in test [5], in test [6], in test [7] and in test [8] was inactive.

In the case of `O=C(Nc1cccnc1)c1cc(-c2cccnc2)nc2ccc(Br)cc12`, the results for the growth inhibition in test [1] and in test [4] were 60% (active) and 99% (active), respectively. Further, the results for the inhibition in test [2] and in test [3] were 9% and 1%, respectively. Also, the outcome in test [5], in test [6], in test [7] and in test [8] was inactive.

`CCCCN(Cc1cnccc1-c1ccc(Br)cc1)c1ccc(C(O)(C(F)(F)F)C(F)(F)F)cc1`: the figures for the growth inhibition in test [1] and in test [4] were 45% and 87% (active), respectively. Besides, the inhibition was 10% in test [2] and 6% in test [3]. Besides, the outcome in test [5], in test [6], in test [7] and in test [8] was inactive.

Take `COc1ccc2nccc(NC(=O)N3CCC(NCc4cc5ccccc5[nH]4)CC3)c2n1`: the growth inhibition in test [1] is 29%; in test [4] it was 85% (active). Further, the inhibition is 27% in test [2] and -5% in test [3]. The result in test [5], in test [6], in test [7] and in test [8] was inactive.

As to `Cc1nnsc1C(=O)Nc1ccc(-c2cccc(-c3nc4ccc(F)cc4[nH]3)c2)cc1`, the growth inhibition in test [1] was 27%; in test [4], 96% (active). Further, the results for the inhibition in test [2] and in test [3] were 44% and 2%, respectively. Also, the result in test [5], in test [6], in test [7] and in test [8] was inactive.

Turning to `O=C(N[C@@H](CC1CCCCC1)C(=O)NCCN1CCCCC1)c1ccc(O)c(-c2cccc(C(F)(F)F)c2)c1`, the values for the growth inhibition in test [1] and in test [4] were 97% (active) and 99% (active), respectively. Moreover, the values for the inhibition in test [2] and in test [3] were -5% and 6%, respectively. The result in test [5], in test [6], in test [7] and in test [8] was inactive.

In the case of `O=C(/C=C/c1ccc(Cl)c(Cl)c1)NCCCCCN1CCC(C(=O)Nc2ccc(F)c(Cl)c2)CC1`, the values for the growth inhibition in test [1] and in test [4] were -3% and 100% (active), respectively. The inhibition in test [2] was 25%; in test [3] it was 2%. Also, the outcome in test [5], in test [6], in test [7] and in test [8] was inactive.

Consider `Cc1cc(-c2ccc3c(c2)CC[C@@H](N[C@@H](C)c2ccccc2)C3)cnc1N`, for which the values for the growth inhibition in test [1] and in test [4] were 7% and 98% (active), respectively. Besides, the inhibition in test [2] was 3%; in test [3], -2%. For the same molecule, the result in test [5], in test [6], in test [7] and in test [8] was inactive.

Take `Cc1ccn2cc(-c3ccc(NC(=O)c4ccc(Br)o4)cc3)nc2c1`: the growth inhibition was 41% in test [1] and 98% (active) in test [4]. For the same molecule, the figures for the inhibition in test [2] and in test [3] were 100% (active) and -3%, respectively. The outcome in test [5], in test [6], in test [7] and in test [8] was inactive.

In the case of `Cc1ccc(S(=O)(=O)c2nc(S(=O)(=O)c3ccccc3)sc2NCC2CCCO2)cc1` (stereo not drawn), the growth inhibition was 17% in test [1] and 88% (active) in test [4]. Also, the figures for the inhibition in test [2] and in test [3] were 4% and 0%, respectively. The outcome in test [5], in test [6], in test [7] and in test [8] was inactive.

As to `OCCN1CCN(Cc2ccc(-c3ccc(-c4nc5ccccc5[nH]4)cc3)cc2)CC1`, the growth inhibition in test [1] is 58% (active); in test [4], 100% (active). The inhibition in test [2] was 6%; in test [3], -1%. Also, the outcome in test [5], in test [6], in test [7] and in test [8] was inactive.

Take `COc1cc(Cc2cnc(N)nc2N)cc(OC)c1OCCCCCN1C(=O)c2ccccc2C1=O`: the values for the growth inhibition in test [1] and in test [4] were 4% and 97% (active), respectively. The figures for the inhibition in test [2] and in test [3] were 5% and 3%, respectively. Besides, the result in test [5], in test [6], in test [7] and in test [8] was inactive.

Turning to `CNCc1cccc2[nH]c(-c3csc(Cc4cc(Cl)ccc4OCC(C)C)n3)nc12`, the growth inhibition in test [1] is 33%; in test [4] it was 100% (active). For the same molecule, the inhibition was 9% in test [2] and -4% in test [3]. In addition, the outcome in test [5], in test [6], in test [7] and in test [8] was inactive.

For `COc1cc(C(=O)NCCCN2CCN(c3cccc(Cl)c3)CC2)ccc1-c1nc2cc(Cl)c(F)cc2[nH]1`, the growth inhibition was 81% (active) in test [1] and 100% (active) in test [4]. Further, the inhibition was 15% in test [2] and 0% in test [3]. The outcome in test [5], in test [6], in test [7] and in test [8] was inactive.

Turning to `Cc1cc(N2CCNCC2)c2cc(NC(=O)Nc3ccc(Cl)c(Cl)c3)ccc2n1`, the growth inhibition was 86% (active) in test [1] and 100% (active) in test [4]. The inhibition in test [2] is 23%; in test [3], -2%. Moreover, the outcome in test [5], in test [6], in test [7] and in test [8] was inactive.
